# Laboratory results reported in the supplement of paper PMC12282887.
# ± gives the standard deviation of the averaged measurements.
# Tests used:
# Assay in all cases: promoter activity interaction Z-score (Lux/OD deviation from empty-vector control); higher = stronger promoter induction by the compound
# [1] = tested on: E. coli BW25113 robp lux reporter; conditions: 0.27 µg/ml
# How it was run: (§1)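 Wild-type E. coli BW25113 and three single-gene deletion strains, each carrying a low-copy luxCDABE promoter reporter, were grown at 37°C in 40 µl LB Lennox per well of a 384-well plate. Every compound was applied at four 1:2 dilutions in biological duplicates, and OD600 and luminescence were read every 30 min for 12 h. Integration covered 0–8 h for wild type and 1–9 h for deletion strains, and wells under 10% of the median growth value were removed. Scores are Z-transformed residuals of growth-normalised luminescence fitted against a control.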
# [2] = tested on: E. coli BW25113 soxSp lux reporter
# How it was run: as §1
# [3] = tested on: E. coli BW25113 tolCp lux reporter
# How it was run: as §1
# [4] = 0.034 µg/ml, genetic background: wild type
# [5] = 0.034 µg/ml, genetic background: ΔmarA
# [6] = 0.034 µg/ml, genetic background: Δrob
# [7] = 0.034 µg/ml, genetic background: ΔsoxS
# [8] = 0.067 µg/ml, genetic background: wild type
# [9] = 0.067 µg/ml, genetic background: ΔmarA
# [10] = 0.067 µg/ml, genetic background: Δrob
# [11] = 0.067 µg/ml, genetic background: ΔsoxS
# [12] = 0.13 µg/ml, genetic background: wild type
# [13] = 0.13 µg/ml, genetic background: ΔmarA
# [14] = 0.13 µg/ml, genetic background: Δrob
# [15] = 0.13 µg/ml, genetic background: ΔsoxS
# [16] = 0.27 µg/ml, genetic background: wild type
# [17] = 0.27 µg/ml, genetic background: ΔmarA
# [18] = 0.27 µg/ml, genetic background: Δrob
# [19] = 0.27 µg/ml, genetic background: ΔsoxS
smiles,measurement,setting,value
CCN1CCN(C(=O)N[C@@H](C(=O)N[C@@H]2C(=O)N3[C@@H]2SC(C)(C)[C@@H]3C(=O)O)c2ccccc2)C(=O)C1=O [Piperacillin],promoter activity interaction Z-score,[1]; genetic background: wild type,0.179 ± 0.51
same,promoter activity interaction Z-score,[1]; genetic background: ΔmarA,0.636 ± 0.1
same,promoter activity interaction Z-score,[1]; genetic background: Δrob,0.356 ± 0.1
same,promoter activity interaction Z-score,[1]; genetic background: ΔsoxS,-0.904 ± 1.2
same,promoter activity interaction Z-score,[2]; [4],-0.0446 ± 0.039
same,promoter activity interaction Z-score,[2]; [5],-0.141 ± 0.061
same,promoter activity interaction Z-score,[2]; [6],0.0401 ± 0.031
same,promoter activity interaction Z-score,[2]; [7],-0.0874 ± 0.14
same,promoter activity interaction Z-score,[2]; [8],0.017 ± 0.053
same,promoter activity interaction Z-score,[2]; [9],-0.00164 ± 0.038
same,promoter activity interaction Z-score,[2]; [10],0.126 ± 0.088
same,promoter activity interaction Z-score,[2]; [11],0.0907 ± 0.13
same,promoter activity interaction Z-score,[2]; [12],-0.0137 ± 0.014
same,promoter activity interaction Z-score,[2]; [13],-0.056 ± 0.022
same,promoter activity interaction Z-score,[2]; [14],-0.105 ± 0.013
same,promoter activity interaction Z-score,[2]; [15],-0.0509 ± 0.17
same,promoter activity interaction Z-score,[2]; [16],-0.122 ± 0.084
same,promoter activity interaction Z-score,[2]; [17],-0.184 ± 0.011
same,promoter activity interaction Z-score,[2]; [18],-0.0489 ± 0.12
same,promoter activity interaction Z-score,[2]; [19],-0.233 ± 0.7
same,promoter activity interaction Z-score,[3]; [4],0.0285 ± 0.87
same,promoter activity interaction Z-score,[3]; [5],-0.171 ± 0.024
same,promoter activity interaction Z-score,[3]; [6],-0.382 ± 0.53
same,promoter activity interaction Z-score,[3]; [7],0.0095 ± 1.5
same,promoter activity interaction Z-score,[3]; [8],0.334 ± 0.13
same,promoter activity interaction Z-score,[3]; [9],0.917 ± 0.67
same,promoter activity interaction Z-score,[3]; [10],0.279 ± 0.2
same,promoter activity interaction Z-score,[3]; [11],-0.332 ± 0.83
same,promoter activity interaction Z-score,[3]; [12],-0.441 ± 0.82
same,promoter activity interaction Z-score,[3]; [13],-0.635 ± 0.38
same,promoter activity interaction Z-score,[3]; [14],0.0967 ± 0.77
same,promoter activity interaction Z-score,[3]; [15],-0.574 ± 0.84
same,promoter activity interaction Z-score,[3]; [16],-0.552 ± 0.3
same,promoter activity interaction Z-score,[3]; [17],0.498 ± 0.032
same,promoter activity interaction Z-score,[3]; [18],0.489 ± 0.43
same,promoter activity interaction Z-score,[3]; [19],-0.895 ± 0.62
